From PubChem BioAssay
Records with an inconclusive call do not appear. The source made the active and inactive calls. No cut-off is given here; in the data, nearly all actives have AC50 up to about 26 µM.

Experiment: differential killing of epithelial or mesenchymal cells, primary screen, imaging, PC-3E GFP, TEM4-18 mCherry, co-culture (AID 1345086);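 note: cells exposed to compound for 72 h before imaging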
Conditions: imaging cell counts, measured here: mesenchymal TEM4-18 mCherry cell survival, at 1 µM

| Compound | normalised cell number |
| --- | --- |
| OC(c1cc(C(F)(F)F)nc2c(C(F)(F)F)cccc12)C1CCCCN1 (stereo not given) | 1.1 |
| C[C@H]1COC2=C1C(=O)C(=O)c1c2ccc2c1CCCC2(C)C | 0.8 |
| CCCCS(=N)(=O)CCC(N)C(=O)O (stereo not given) | 0.83 |
| CC[C@@]1(O)C(=O)OCc2c1cc1n(c2=O)Cc2cc3cc(O)ccc3nc2-1 | 0.29 |
| Oc1cc2c(cc1O)C1c3ccc(O)c(O)c3OCC1(O)C2 (stereo not given) | 1.18 |
| Nc1nc(N)c2nc(CNc3ccc(C(=O)NC(CCC(=O)O)C(=O)O)cc3)cnc2n1 (stereo not given) | 0.96 |
| Clc1ccc(CCC(Cn2ccnc2)Sc2c(Cl)cccc2Cl)cc1 (stereo not given) | 1.06 |
| N#CC(c1ccc(Cl)cc1)c1c(Cl)cc(-n2ncc(=O)[nH]c2=O)cc1Cl (stereo not given) | 0.86 |
| Cc1cc(=O)c(C(=O)N[C@@H](C(=O)N[C@@H]2C(=O)N3C(C(=O)O)=C(CSc4nnnn4C)CSC23)c2ccc(O)cc2)c[nH]1 (stereo not given in full) | 1.12 |
| COc1ccc2nc3cc(Cl)ccc3c(Nc3cc(CN4CCCC4)c(O)c(CN4CCCC4)c3)c2n1 | 0.98 |
| CC1=C(C(=O)O)N2C(=O)[C@@H](NC(=O)C(N)c3ccccc3)[C@H]2SC1 (stereo not given in full) | 1.23 |
| CC(C)C(C)/C=C/C(C)C1CCC2C3=CC=C4CC(O)CCC4(C)C3CCC21C (stereo not given) | 0.85 |
| CC1CC2C3CCC4=CC(=O)C=C[C@]4(C)[C@@]3(F)[C@@H](O)C[C@]2(C)[C@@]1(O)C(=O)CO (stereo not given in full) | 1.37 |
| CC(C)(CO)[C@@H](O)C(=O)NCCC(=O)O | 0.88 |
| CN1C(C(=O)Nc2ccccn2)=C(O)c2sc(Cl)cc2S1(=O)=O | 0.88 |
| CC(=O)NC(CS)C(=O)O (stereo not given) | 1.36 |
| CC(NCCc1ccc(O)cc1)C(O)c1ccc(O)cc1 (stereo not given) | 1.05 |
| Cc1cc2nc3c(=O)[nH]c(=O)nc-3n(C[C@@H](O)[C@@H](O)[C@@H](O)COP(=O)(O)O)c2cc1C | 1.04 |
| CC(C)NC[C@H](O)COc1cccc2ccccc12 | 1.37 |
| CN[C@@H]1[C@H](O[C@H]2[C@H](O[C@@H]3[C@@H](O)[C@H](O)[C@@H](N=C(N)N)[C@H](O)[C@H]3N=C(N)N)O[C@@H](C)[C@]2(O)C=O)O[C@@H](CO)[C@H](O)[C@H]1O | 0.98 |
| CN(C)CC[C@H](c1ccc(Cl)cc1)c1ccccn1 | 1.28 |
| COc1ccc(C2Sc3ccccc3N(CCN(C)C)C(=O)C2OC(C)=O)cc1 (stereo not given) | 1.22 |
| Cc1c(-c2cnccn2)ssc1=S | 0.98 |
| CC(C)=CCC/C(C)=C/CC/C(C)=C/CC/C(C)=C/CC/C(C)=C/CC/C(C)=C/CC/C(C)=C/CC/C(C)=C/CC/C(C)=C/CO | 1.07 |
| Nc1nc(F)nc2c1ncn2[C@@H]1O[C@H](COP(=O)(O)O)[C@@H](O)[C@@H]1O | 0.92 |
| CC1(C)CCC[C@]2(C)[C@H]3CC(=O)O[C@]3(C)CC[C@@H]12 | 1.19 |
| Cc1cc2nc3c(=O)[nH]c(=O)nc-3n(CC(O)C(O)C(O)CO)c2cc1C (stereo not given) | 1.1 |
| N[C@@H](CC(=O)N1CCn2c(nnc2C(F)(F)F)C1)Cc1cc(F)c(F)cc1F | 1.18 |
| NC(=O)c1ncn(C2O[C@H](CO)[C@@H](O)[C@H]2O)c1N (stereo not given in full) | 1 |

Experiment: growth inhibition of DIPG glioma cells, dose response, cell-based, SU-DIPG-XVII, MIPE5.0, CellTiter-Glo, qHTS (AID 1347060);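 for AC50: cells exposed to compound for 48 hours before viability readout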
Conditions: SU-DIPG-XVII viability, CellTiter-Glo ATP luminescence

| Compound | AC50 | outcome |
| --- | --- | --- |
| CC[C@]1(O)CC2CN(CCc3c([nH]c4ccccc34)[C@@](C(=O)OC)(c3cc4c(cc3OC)N(C)[C@H]3[C@@](O)(C(=O)OC)[C@H](OC(C)=O)[C@]5(CC)C=CCN6CC[C@]43[C@@H]65)C2)C1 (stereo not given in full) | 0.0209 µM (active) |  |
| C[C@]12CCC3c4ccc(O)cc4CCC3C1CCC2=O (stereo not given in full) |  | inactive |
| OC[C@@H](O)[C@@H](O)[C@H](O)[C@@H](O)CO |  | inactive |
| COC(=O)/C=C/C(=O)OC |  | inactive |
| O=c1ccn([C@@H]2O[C@H](CO)[C@@H](O)[C@H]2O)c(=O)[nH]1 |  | inactive |
| N#C[C@@H]1C[C@@H]2C[C@@H]2N1C(=O)[C@@H](N)C12CC3CC(CC(O)(C3)C1)C2 |  | inactive |
| Cc1coc2c1C(=O)C(=O)c1c-2ccc2c1CCCC2(C)C | 5.9 µM (active) |  |
| OC(c1cc(C(F)(F)F)nc2c(C(F)(F)F)cccc12)C1CCCCN1 (stereo not given) | 20.9 µM (active) |  |
| C[C@H]1COC2=C1C(=O)C(=O)c1c2ccc2c1CCCC2(C)C | 20.9 µM (active) |  |
| CCCCS(=N)(=O)CCC(N)C(=O)O (stereo not given) |  | inactive |
| CC[C@@]1(O)C(=O)OCc2c1cc1n(c2=O)Cc2cc3cc(O)ccc3nc2-1 | 0.0166 µM (active) |  |
| COc1ccc2nc3cc(Cl)ccc3c(Nc3cc(CN4CCCC4)c(O)c(CN4CCCC4)c3)c2n1 | 9.34 µM (active) |  |
| CC(C)C(C)/C=C/C(C)C1CCC2C3=CC=C4CC(O)CCC4(C)C3CCC21C (stereo not given) |  | inactive |
| CC(C)(CO)[C@@H](O)C(=O)NCCC(=O)O |  | inactive |
| CN1C(C(=O)Nc2ccccn2)=C(O)c2sc(Cl)cc2S1(=O)=O |  | inactive |
| CC(=O)NC(CS)C(=O)O (stereo not given) |  | inactive |
| CC(NCCc1ccc(O)cc1)C(O)c1ccc(O)cc1 (stereo not given) |  | inactive |
| CN[C@@H]1[C@H](O[C@H]2[C@H](O[C@@H]3[C@@H](O)[C@H](O)[C@@H](N=C(N)N)[C@H](O)[C@H]3N=C(N)N)O[C@@H](C)[C@]2(O)C=O)O[C@@H](CO)[C@H](O)[C@H]1O |  | inactive |
| Cc1c(-c2cnccn2)ssc1=S | 10.5 µM (active) |  |
| Nc1nc(F)nc2c1ncn2[C@@H]1O[C@H](COP(=O)(O)O)[C@@H](O)[C@@H]1O | 18.6 µM (active) |  |
| Cc1cc2nc3c(=O)[nH]c(=O)nc-3n(CC(O)C(O)C(O)CO)c2cc1C (stereo not given) |  | inactive |
